Bioassay records from PubChem BioAssay.
D2 PAM-1: HTS Assay for Positive Allosteric Modulators of the Human D2 Dopamine Receptor: Primary Screen for Potentiators | D(2) dopamine receptor (Homo sapiens), P14416 | HEK293 T-REx D2, calcium flux, EC20 dopamine potentiation | potentiation, % at 10 µM | 340,000 tested, 0.34% active;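 active = potentiation over 3 SD above the plate norm, cut at about 30% in these data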
Target sequence (P14416 whole entry, looked up): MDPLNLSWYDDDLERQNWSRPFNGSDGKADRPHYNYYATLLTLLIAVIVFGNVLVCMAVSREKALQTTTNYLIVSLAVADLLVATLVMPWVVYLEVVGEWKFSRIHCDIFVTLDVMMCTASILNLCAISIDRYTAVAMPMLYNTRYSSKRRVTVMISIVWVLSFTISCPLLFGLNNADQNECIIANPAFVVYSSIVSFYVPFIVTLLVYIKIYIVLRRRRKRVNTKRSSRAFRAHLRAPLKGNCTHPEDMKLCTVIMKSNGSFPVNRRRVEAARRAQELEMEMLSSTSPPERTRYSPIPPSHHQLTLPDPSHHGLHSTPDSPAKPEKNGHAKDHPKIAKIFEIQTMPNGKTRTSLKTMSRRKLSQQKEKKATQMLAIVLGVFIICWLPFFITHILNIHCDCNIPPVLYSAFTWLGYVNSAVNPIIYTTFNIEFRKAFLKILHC
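Potentiation of an EC20 dopamine calcium response measured kinetically over 180 s, after a preceding 180 s compound-only read flagging agonists. Cells: inducible Hek293 Trex D2 line, 4000/well, cultured overnight at 30 C before dye loading.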
D2 ag-1: HTS Assay for Allosteric Agonists of the Human D2 Dopamine Receptor: Primary Screen for Agonists; HEK293 T-REx D2 cells, calcium flux agonist mode; 340,000 tested, 0.53% active; D(2) dopamine receptor (Homo sapiens), P14416; activation, % at 2 µM; AID 485358, 2010;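 active = activation over 3 SD above normal in the single-dose calcium agonist read, cut at about 30% in these data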
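In this primary screen, compounds producing a positive calcium signal within 180 s of addition to tetracycline-induced, force-coupled HEK293 Trex D2 cells are flagged; cells are dye-loaded with a no-wash calcium kit beforehand.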
D2 ag-2: Beta-Arrestin HTS for Positive Allosteric Modulators of the Human D2 Dopamine Receptor: Agonists; DiscoveRx PathHunter D2 beta-arrestin, luminescence, 90 min; 100% = 57 uM dopamine signal; AID 624465, 2012; activation, % (concentration not given with the values); 360,000 tested, 0.084% active; in the data active = activation above about 40%
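DiscoveRx PathHunter D2 beta-arrestin cells (2,100/well) attached overnight, then compound-stimulated 90 min at 37 C in HBSS/10 mM HEPES/0.1% Tween-20 buffer; beta-galactosidase complementation read by luminescence after 1 h at ambient temperature. Dopamine 57 uM final (EC100) as control.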
D2 antagonist: HTS Assay for Allosteric Antagonists of the Human D2 Dopamine Receptor: Primary Screen for Antagonists | HEK293 TREx D2 cells, calcium flux, dopamine EC80 | inhibition, % at 10 µM | 340,000 tested, 2% active; in the data active = inhibition above about 30%; inactive = below that, where a call was filed
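Tetracycline-induced HEK293 TREx cells expressing D2 receptor forced-coupled to calcium signalling, loaded with no-wash calcium dye. Compounds added and calcium flux read 180 s, then dopamine added at EC80 and read a further 180 s.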
D2 PAM-2: Beta-Arrestin HTS for Positive Allosteric Modulators of the Human D2 Dopamine Receptor: Potentiators | AID 624464, 2012 | DiscoveRx D2 beta-arrestin cells, luminescence, 90 min; 100% = 57 uM dopamine signal | potentiation, % (concentration not given with the values) | 360,000 tested, 0.23% active | D(2) dopamine receptor (Homo sapiens), P14416; in the data active = potentiation above about 50%
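PathHunter beta-arrestin assay in DiscoveRx D2 cells. Compounds were added with an EC20 of dopamine (50 nM final) for 90 min at 37 deg C. Luminescence was read 1 h after detection reagent, with 57 uM dopamine as the EC100 control.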
Hits are given with their value; . = inactive; / = no result shown; ! = not confirmed by another sample. Sampled rows, rich in hits. Any-hit rate of the full collection: about 2.4%.

SMILES | D2 PAM-1 | D2 ag-1 | D2 ag-2 | D2 antagonist | D2 PAM-2
CCN(CC)S(=O)(=O)c1ccc(C(=O)OCn2nnc3ccccc3c2=O)cc1 | 75.4 | . | . | . | .
Cc1nc2c3ccccc3nc(NNC(=O)CCC(=O)N3CCN(c4ccccc4)CC3)n2n1 | . | 31! | . | . | .
COc1ccc(NC(=O)c2cc(S(=O)(=O)NCCC3=CCCCC3)ccc2F)cc1 | . | . | / | / | /
CCN(CCCNC(=O)CN1N=C(c2ccc(OC)cc2)CCC1=O)c1cccc(C)c1 | / | . | / | / | /
Cc1ccc(CCNC(=O)c2cn(C)c3ccc(S(=O)(=O)N4CCCCC4)cc3c2=O)cc1 | . | . | / | / | /
COc1ccc(NC(=O)c2nc3nc(C)cc(C(F)F)n3n2)cc1OC | . | . | . | . | .
COC(=O)C(CC(C)C)N1CCC(=O)c2ccccc2S1(=O)=O (centres undefined) | . | . | . | 51.6 | .
O=C(c1ccc2c(=O)n(CCc3ccccc3)c(=O)[nH]c2c1)N1CCN(c2ccccc2)CC1 | 30 | . | . | . | .
CCCC1CCc2c(sc(NC(=O)OCC)c2C#N)C1 (centres undefined) | 34.0 | . | . | / | .
Cc1[nH]n2c(=O)c3c(nc2c1-c1ccc(Cl)cc1)CCC3 | . | . | . | 74.8 | .
COc1ccc(C(C)=O)cc1COC(=O)CSCC(=O)Nc1ccc(C)cc1 | . | . | . | 30 | .
CCOC(=O)c1cc(S(=O)(=O)N2CCN(c3cc(Cl)ccc3C)CC2)[nH]n1 | . | . | / | / | /
Cc1ccc(C)c(NC(=O)c2cnc(N3CCCC3)nc2C)c1 | . | . | / | / | /
COc1ccc(NC(=O)CC2SC(N3CCOCC3)=NC2=O)cc1OC (centres undefined) | . | . | . | 73 | .
CSc1ccc(OC2CCN(Cc3ccccc3)CC2)cc1 | . | . | . | 31 | .
CCN(CC)c1cc2c(cc1F)c(=O)c(S(=O)(=O)c1ccc(OC)cc1)cn2Cc1ccccc1 | / | . | / | / | /
CC(C)(CNC(=O)c1cc2c(s1)CCCC2)N1CCOCC1 | . | . | . | . | .
COc1ccc2c(c1)CC(NC(=O)Nc1ccc(NC(C)=O)cc1)CO2 (centres undefined) | . | . | / | / | /
Cc1[nH]c(=O)c(C#N)c(C)c1Br | 41 | / | . | / | .
S=c1[nH]nc(COc2ccccc2)n1/N=C/c1ccccc1Br | . | . | . | 38 | .
CSc1ccc(OC2CCCCC2NS(=O)(=O)c2ccccc2)cc1 (centres undefined) | . | . | . | . | .
CCOC(=O)c1c(C)[nH]c(C)c1S(=O)(=O)NCC(=O)N1CCN(c2cccc(C)c2)C(C)C1 (centres undefined) | . | . | / | / | /
Cc1cccc(NC(=S)NNC(=O)CCn2cc(C)cn2)c1 | 45 | . | . | . | .
CCOc1ccc(-c2c(C(=O)N/N=C(\C)c3cccs3)nnn2-c2nonc2N)cc1 | 74 | . | . | . | .
COCCCNC(=O)CSc1nc2nc(C)c(Cc3ccccc3Cl)c(C)n2n1 | . | . | / | / | /
Cc1cccc(C)c1NC(=O)CSc1nccn1C | . | . | / | / | /
CCOc1ccccc1NC(=O)CSC1=Nc2ccccc2C2=NC(CC(=O)NC3CCCCC3)C(=O)N12 (centres undefined) | . | . | / | / | /
